# Compounds with a hit are over-represented: about 3% of the library has one in this group of screens.
# GRP78 ERSR act: qHTS for Inducers of the Endoplasmic Reticulum Stress Response (ERSR) in Human Glioma: qHTS | 420,000 compounds, 0.02% hits | U87-MG GRP78 promoter luciferase reporter, 16 h | Potency, µM, for the others: top-dose activation, hits mostly activators; further: potency means the concentration at half of the fitted maximal effect; series mostly up to about 76 µM; % of control where 0% means no effect; nearly all actives have a fitted effect of over 35% in size
#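 Stably transfected U87-MG glioma cells carrying a GRP78-based luciferase sensor; 16 h compound incubation. Luminescence end-point read 10 min after Bright-Glo addition at room temperature.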
# DRD3 agonist: qHTS of D3 Dopamine Receptor Agonist: qHTS; D(3) dopamine receptor (Homo sapiens), P35462; D3R DiscoveRx beta-arrestin cells, luminescence, 90 min; max activation, %; 410,000 compounds, 0.58% hits; in the data active means max activation above about 30%; further: 0% is about no effect
# Target sequence (P35462 whole entry, looked up): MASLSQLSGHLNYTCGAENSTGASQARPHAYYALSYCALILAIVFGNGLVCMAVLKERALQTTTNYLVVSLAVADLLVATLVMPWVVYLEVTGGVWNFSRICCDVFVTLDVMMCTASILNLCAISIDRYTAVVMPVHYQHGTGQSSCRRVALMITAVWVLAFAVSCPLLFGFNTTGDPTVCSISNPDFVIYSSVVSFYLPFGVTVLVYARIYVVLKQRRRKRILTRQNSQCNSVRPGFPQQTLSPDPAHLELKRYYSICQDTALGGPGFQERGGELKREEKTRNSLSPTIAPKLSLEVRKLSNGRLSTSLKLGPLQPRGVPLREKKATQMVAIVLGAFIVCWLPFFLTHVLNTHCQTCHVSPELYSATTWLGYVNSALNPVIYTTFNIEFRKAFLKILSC
#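 Cells at 1500/well, incubated overnight, then treated with pinned compounds (dopamine as control) for 90 min at 37 degrees C. DiscoveRx reagent added for 30 - 60 minutes at room temperature; luminescence read.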
# Nrf2 ARE act: qHTS of Nrf2 Activators. 410,000 compounds, 0.31% hits. AREc32 ARE-luciferase reporter (MCF7-derived line), luminescence, 24 h. Potency, µM (highest dose often 46.1 µM), inactives show at the top dose activation, usual class: activators; further: potency means the concentration at half of the fitted maximal effect; % of control where 0% means no effect; nearly all actives have a fitted effect of over 65% in size
#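 AREc32 cells carrying an ARE-driven firefly luciferase, 1000 cells/well in OPTI-MEM with 5% FBS, dosed after overnight attachment and incubated 24 hr at 37 deg C. Steady-Glo luminescence read after 30 min at RT.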
# DRD3 antagonist: qHTS of D3 Dopamine Receptor Antagonist: qHTS; 360,000 compounds, 2.5% hits; D3R cells, DiscoveRx beta-arrestin luminescence, antagonist mode; active compounds read low; max response, negative = inhibition, %; AID 652054, 2013; D(3) dopamine receptor (Homo sapiens), P35462; in the data active means max response below about -50%; inconclusive means no clear call, values can overlap the other calls; further: on the % scale 0 is the no-effect control and ±100 the full control effect
#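 Cells expressing the human receptor were seeded at 1500 cells/well, incubated overnight at 37 degrees C in 5% CO2, then exposed to library compounds with dopamine controls for 90 minutes at 37 degrees C before luminescent detection.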
# Active calls of the source: *; ? = inconclusive; . = not tested or not shown; [ ] = remark or other dose. Unless noted, the call rests on the fitted dose curve; in most records, active means well fitted curve in the direction sought with a large enough effect; inconclusive means small, poorly fitted or top-dose-only effect, or another doubt; inactive means no such curve, though single readings can be large; an effect the other way counts as inactive or inconclusive.
SMILES,GRP78 ERSR act,DRD3 agonist,Nrf2 ARE act,DRD3 antagonist
Fc1ccc2[nH]c3c(NCc4ccco4)ncnc3c2c1,-0.4%,.,.,.
O=C(COC(=O)c1cccc(S(=O)(=O)N2CCc3ccccc32)c1)Nc1ncc(Cl)cc1Cl,-5.9%,-47.7,0.1%,-6.2
Cc1ccc(C(=O)C2CCNCC2)cc1,-4.8%,-5.9,0.1%,-64.8*
O=C(C1COc2ccccc2O1)N1CCN(Cc2ccc3c(c2)OCO3)CC1 (configuration not stated),-6.7%,-20.3,1.8%,?
Cc1c2c(c(O)c3c(O)cccc13)C(=O)O[C@H]2C1C(N(C)C)C(O)=C(C(N)=O)C(=O)[C@H]1O (some centres not stated),-1.3%,.,.,.
Cn1c(=O)oc2cc(S(=O)(=O)NCCN3CCCCCC3)ccc21,-2.2%,0.1,0.3%,1.7
COc1cc(OC)c(OC)cc1/C=C/C(=O)c1ccc(NS(=O)(=O)c2ccc(C)cc2)cc1,-6.1%,30.7*,20.8%,97.2
CCOC(=O)c1[nH]c2ccc(F)cc2c1NC(=O)C(C)N1CCc2cc(OC)c(OC)cc2C1 (configuration not stated),-6.7%,-11.3,-0.2%,-55.2*
N=c1c2c(-c3ccccc3)c(-c3ccccc3)n(Cc3ccco3)c2ncn1Cc1ccccc1,-10.6%,-0.1,0.0%,-18.7
COc1ccc(C(CNC(=O)c2ccccc2C)N2CCCC2)cc1 (configuration not stated),-4.2%,-34.1,0.3%,-85.3*
O=C(/C=C/c1cccs1)c1ccc(Br)cc1,-0.3%,-2.6,?,0.0
CNC(=O)[C@@H]1C[C@@H](NCc2cccc(Oc3ccccc3)c2)CN1C(C)C,-2.0%,.,.,.
COCCCn1c(SCc2cccc(Cl)c2)nc2c(sc3ccccc32)c1=O,-0.9%,-10.3,-1.1%,.
CCCC/C=C/[C@H](c1ccccc1)[C@H](CO)Cc1ccc2ccccc2c1,-2.3%,.,.,.
CC(=O)ON(C(C)=O)c1ccc(/C=C2/C=Cc3ccccc32)cc1,1.2%,.,.,.
Cc1ccc(CNC(=O)CCc2ccc(S(=O)(=O)NCC(C)C)cc2)cc1,-4.1%,-7.0,2.6%,-51.3*
Fc1ccc(COc2cccc(CNCc3ccncc3)c2)cc1,0.6%,33.8*,3.1%,14.6
CCCCn1nnnc1C(CCSC)N1CCN(C/C=C/c2ccccc2)CC1 (configuration not stated),-2.2%,-15.4,0.2%,-121.6*
CC(=O)c1cc(CN2CCN(Cc3ccc(C)cc3)C(CCO)C2)cs1 (configuration not stated),-3.0%,-4.2,0.2%,-86.3*
CCOC(=O)N1CCC(NC(=O)c2cc(C)c3c(C)nn(-c4ccccc4)c3n2)CC1,-2.4%,45.6*,0.0%,3.3
COc1nc(-c2ccccc2)ccc1-c1noc(-c2ccco2)n1,2.7%,-1.1,20.4%,24.5
COc1cc2cnc(-c3ccsc3)cc2cc1OC,3.4%,2.7,4.47µM*,-26.7
OCC1(Cc2cccc(Cl)c2)CCCN(Cc2cnn(-c3ccccc3)c2)C1 (configuration not stated),-4.5%,-17.9,3.2%,-61.9*
Cc1ccc(S(=O)(=O)NNc2ccccc2)cc1,0.9%,4.1,0.3%,-13.2
COC(=O)C(=Cc1ccccc1[N+](=O)[O-])C(=O)OC,-15.1%,-5.7,?,-57.8*
SMILES,GRP78 ERSR act,DRD3 agonist,Nrf2 ARE act,DRD3 antagonist
Oc1c(C=NCc2ccncc2)sc2ccccc12,1.5%,4.8,14.1µM*,-100.5*
CC(=O)OC1C(OC(C)=O)C2C(C)CC3OC(=O)C(C)C3CC2(C)C1OC(C)=O (configuration not stated),-2.6%,-12.9,0.1%,0.0
Cc1cc(C)nc(N/N=C/C2=C(O)CC(c3ccc(F)cc3)CC2=O)n1 (configuration not stated),3.8%,-25.6,0.4%,-121.4*
Cc1ccc(Cl)cc1N1CCN(C(=O)Cc2c(C(=O)O)[nH]c3ccccc23)CC1,-0.7%,-15.2,-0.2%,-16.2
O=[N+]([O-])c1ccccc1S(=O)(=O)Oc1ccc(/C=N/n2cnnc2)cc1,-2.1%,4.7,?,-5.9
Cc1oc(-c2cccc(NC(=O)C3CCCN(C)C3)c2)nc1CNC(=O)c1coc2c1C(=O)CCC2 (configuration not stated),-5.8%,.,.,.
Cc1ccc(S(=O)(=O)N2CCCCC2)cc1NC(=O)CNCc1ccco1,-7.5%,38.3*,0.3%,0.9
Cc1ccc(NC(=O)c2cc(S(=O)(=O)N(C)C)ccc2N2CCCC2)cc1S(=O)(=O)N(C)C,31.6µM*,6.3,-0.6%,-6.6
CC[n+]1ccc(C)c2cc(P(=O)(c3ccccc3)c3ccccc3)ccc21,-3.1%,-28.5,4.4%,-57.8*
CC(=O)NC(c1ccco1)c1ccc2cccnc2c1O (configuration not stated),-2.2%,-6.3,-1.1%,-62.2*
C[N+]1(CC(=O)c2ccc(I)cc2)CCOCC1,-2.3%,.,.,.
CC1(C)CC(=O)C(C=Nc2cccnc2/N=C/C2=C(O)CC(C)(C)CC2=O)=C(O)C1,-2.9%,-46.3,0.4%[9.22 µM],-143.1*
CC1(C)CC(=O)C(C=Nc2ccc(C(=O)c3ccccc3)cc2N=CC2=C(O)CC(C)(C)CC2=O)=C(O)C1,-1.1%,-24.2,8.7%,-118.5*
COc1cc(OC)c(/C=C/c2ccccn2)c(OC)c1,-3.8%,.,.,.
CCOc1ccccc1CNCCN1CCOCC1,-0.3%,-6.9,-0.1%,-12.7
Cc1ccc(NNC(=O)c2ccno2)c(C)c1,-0.7%,34.6*,3.3%,1.9
C=C(C)COc1ccc(-c2[nH]ncc2-c2ccccc2OC)c(O)c1,-15.9%,-3.2,-0.6%,-63.2*
CCc1ccc2oc(C(=O)NCc3ccccc3)cc(=O)c2c1,2.2%,8.9,1.4%,.
O=C(NC(=S)Nc1ccc(CN2CCOCC2)cc1)c1ccc([N+](=O)[O-])cc1Cl,-1.3%,-16.4,4.1%,-78.4*
c1ccc(-c2ccccc2OCCCN2CCCC2)cc1,-3.1%,-35.2,-1.6%,-71.1*
COc1ccc(C(CNC(=O)c2cccc(S(=O)(=O)Nc3ccc(C)cc3)c2)N2CCCCC2)cc1 (configuration not stated),-4.7%,-32.7,3.6%,-63.9*
Cc1c(C(=O)NC2CCS(=O)(=O)C2)oc2ccccc12 (configuration not stated),-2.5%,46.8*,0.3%,-3.7
COc1cccc(CCNc2ncnc3sc(C(=O)N4CCN(C)CC4)c(C)c23)c1,-6.3%,.,.,.
CCOc1cccc(-c2nc3ccccc3c(=O)o2)c1,-1.6%,-6.9,4.4%,.
COc1cccc(-c2cc3c(c(OC)c2)OCCN(Cc2cccn2-c2ccccn2)C3)c1,-1.9%,.,.,.
SMILES,GRP78 ERSR act,DRD3 agonist,Nrf2 ARE act,DRD3 antagonist
Cc1ccc(S(=O)(=O)N2CCCCC2)cc1NC(=O)c1ccco1,-3.2%,0.2,-0.1%,27.0
O=C(CCCCCCCCC#CI)Oc1ccccc1,-0.2%,-16.6,.,.
CCC(NC(=O)c1cccc(Cn2cc([N+](=O)[O-])cn2)c1)c1ccc(C(C)C)cc1 (configuration not stated),-2.7%,-20.4,-0.2%,-52.8*
COc1ccc(C(=O)NCCN2CCCC2)cc1,-2.6%,-11.0,-0.1%,-53.9*
CC(C)C[C@H]1CNC(=O)C(=O)N1CC1CCN(CCc2ccccc2)CC1,-2.7%,-14.5,0.1%,-76.3*
ClCC(CNCc1ccccc1)c1ccccc1 (configuration not stated),0.2%,-29.4,0.1%,-55.4*
CCN(CCn1cccn1)Cc1ccccc1OCC(O)CN1CCc2ccccc2C1 (configuration not stated),-2.4%,-20.3,-0.5%,-57.7*
COC(=O)C1CCN(Cc2cc(=O)oc3cc(OC)ccc23)CC1,5.4%,33.7*,2.1%,-16.5
CN(C)c1cc2c3ccccc3ccc2c2ccccc12,-1.6%,.,.,.
COc1ccc(C(=O)Nc2cccc(-c3cn4ccsc4n3)c2)cc1OC,4.6%,0.7,5.9%,.
COc1cccc(-c2ccnc(-n3ncc(C(=O)NCC(C)(C)CN(C)C)c3C)n2)c1,-2.4%,.,.,.

# Bioassay records: PubChem BioAssay, National Center for Advancing Translational Sciences (NCATS)
